The nature of assay [1]: qHTS assay to identify small molecule antagonists of the glucocorticoid receptor (GR) signaling pathway - cell viability counter screen (AID 720693). Also: nearly all actives have a fitted effect of over 55% in size. Also: potency is read from the fitted curve at half-maximal effect. On the technique in general: Quantitative high-throughput screening tests each substance at several concentrations.
A short description of assay [2]: qHTS assay for identifying genotoxic compounds that show differential cytotoxicity against isogenic chicken DT40 cell lines with known DNA damage response pathways - wild type cell line (AID 743012). Also: nearly all actives have a fitted effect of over 60% in size. Also: potency is read from the fitted curve at half-maximal effect. The method in brief:
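Endpoint: CellTiter-Glo luminescence, 30 min RT. Cells: wild type DT40, 300/well. Exposure: compounds in DMSO, 40 h, 37 C/5% CO2, after ~0.5 h pre-incubation.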

Assay [3] in a line: qHTS assay for identifying genotoxic compounds that show differential cytotoxicity against isogenic chicken DT40 cell lines with known DNA damage response pathways - Rev3 mutant cell line (AID 743014). Also: nearly all actives have a fitted effect of over 55% in size. Also: potency is read from the fitted curve at half-maximal effect.
A short description of assay [4]: qHTS assay for identifying genotoxic compounds that show differential cytotoxicity against isogenic chicken DT40 cell lines with known DNA damage response pathways - Rad54/Ku70 mutant cell line (AID 743015). Also: nearly all actives have a fitted effect of over 60% in size. Also: potency is read from the fitted curve at half-maximal effect.
Assay [5] in a line: qHTS assay to identify small molecule antagonists of the androgen receptor (AR) signaling pathway - cell viability counter screen (AID 743033; also: nearly all actives have a fitted effect of over 45% in size).
For assay [6], the target named is Androgen receptor (Homo sapiens) (UniProt P10275). Briefly: qHTS assay to identify small molecule antagonists of the androgen receptor (AR) signaling pathway (AID 743035; active = well fitted inhibition curve with a large enough effect in the signal ratio in the repeat runs, not every such curve was filed as active; the % refers to the signal ratio). The method in brief:
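R1881 agonist challenge of a HEK293 UAS-beta-lactamase AR reporter line in the presence of compound (16 h, 37C); signal taken as FRET fluorescence after 2 h with LiveBLAzer B/G substrate at room temperature.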

For assay [7] the target is unchanged. Description: qHTS assay to identify small molecule agonists of the androgen receptor (AR) signaling pathway (AID 743036; active = well fitted activation curve with a large enough effect in the signal ratio in the repeat runs, with a control signal flat, not every such curve was filed as active; the % refers to the signal ratio). The method in brief:
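Cell-based FRET reporter assay: HEK293 line with a UAS-beta-lactamase construct, compounds added in DMSO, 16 h exposure at 37C, then 2 h substrate step at room temperature and fluorescence intensity read.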

Assay [8] has the same target. Briefly: qHTS assay to identify small molecule agonists of the androgen receptor (AR) signaling pathway using the MDA cell line (AID 743040; also: nearly all actives have a fitted effect of over 20% in size; also: potency is read from the fitted curve at half-maximal effect). The method in brief: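 Testing was done with the MDA-kb2 AR-luc line, a human breast carcinoma stably transfected with MMTV-luciferase containing AR and GR response elements. Cells were exposed 16 h at 37C before ONE-Glo luminescence detection.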

Assay [9] is described as follows: qHTS assay to identify small molecule antagonists of the androgen receptor (AR) signaling pathway using the MDA cell line - cell viability counter screen (AID 743041; also: nearly all actives have a fitted effect of over 45% in size). The method in brief: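 Compound exposure lasted 16 h at 37C in MDA-kb2 AR-luc cells stimulated with R1881. Protease-based CellTiter-Fluor reagent was applied for the final 30 min and fluorescence measured.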

In assay [10] the target is Androgen receptor (Homo sapiens) (UniProt P10275). Description: qHTS assay to identify small molecule antagonists of the androgen receptor (AR) signaling pathway using the MDA cell line (AID 743042; also: nearly all actives have a fitted effect of over 55% in size). The method in brief: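 MDA-kb2 breast carcinoma cells carrying MMTV-luciferase (AR/GR responsive) were co-treated with compounds and the agonist R1881 for 16 h at 37C. Inhibition read as ONE-Glo luminescence; CellTiter-Fluor fluorescence measured in parallel for cytotoxicity.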
Chain of Androgen receptor (Homo sapiens) (P10275 whole entry, looked up): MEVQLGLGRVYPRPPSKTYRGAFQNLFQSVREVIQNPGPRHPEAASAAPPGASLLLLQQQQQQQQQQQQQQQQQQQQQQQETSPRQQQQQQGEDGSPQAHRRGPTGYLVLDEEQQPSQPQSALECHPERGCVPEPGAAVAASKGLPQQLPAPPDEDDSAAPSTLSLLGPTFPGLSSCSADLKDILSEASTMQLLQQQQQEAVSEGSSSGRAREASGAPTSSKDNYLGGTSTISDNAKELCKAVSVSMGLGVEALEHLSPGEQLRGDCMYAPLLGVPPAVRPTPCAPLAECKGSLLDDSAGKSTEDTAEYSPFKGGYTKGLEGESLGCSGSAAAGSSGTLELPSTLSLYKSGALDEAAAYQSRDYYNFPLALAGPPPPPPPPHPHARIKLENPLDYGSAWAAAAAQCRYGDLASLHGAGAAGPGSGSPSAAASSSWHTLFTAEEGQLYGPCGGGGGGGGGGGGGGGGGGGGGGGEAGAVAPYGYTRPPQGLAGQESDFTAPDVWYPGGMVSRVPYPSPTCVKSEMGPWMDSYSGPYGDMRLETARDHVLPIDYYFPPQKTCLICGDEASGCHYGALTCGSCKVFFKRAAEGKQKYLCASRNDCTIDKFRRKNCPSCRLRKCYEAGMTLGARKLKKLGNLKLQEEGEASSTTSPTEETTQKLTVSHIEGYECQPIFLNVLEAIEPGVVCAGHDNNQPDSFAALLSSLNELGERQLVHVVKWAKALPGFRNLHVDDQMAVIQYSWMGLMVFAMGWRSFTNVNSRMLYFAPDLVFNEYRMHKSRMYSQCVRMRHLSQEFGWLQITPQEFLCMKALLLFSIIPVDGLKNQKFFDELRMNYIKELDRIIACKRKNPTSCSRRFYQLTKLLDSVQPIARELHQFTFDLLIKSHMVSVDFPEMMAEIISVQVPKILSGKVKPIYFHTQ

Molecules are shown by their SMILES. “And” between values parts separate entries of the source, which are not always exact repeats. Equal values may be shown once. Inconclusive results are not listed. A structure can be active in one record and inactive in another. The source made the active and inactive calls. Unless noted, calls follow the shape of the dose curve; as a rule, active = well fitted curve in the direction sought with a large enough effect in the repeat runs; inconclusive = weak or mixed curves; inactive = no such curve, though single readings can be large; an effect the other way counts as inactive or inconclusive.

As to `CC1CCC(C(C)CS)CC1S` (configuration not stated), the Potency in [1] is 49 µM (active). Moreover, the Potency result in assay [2], in assay [3], in assay [4], in assay [5], in [6] and in assay [8] was “inactive” in each case. The Potency entry in [9] and in assay [10] was “inactive” throughout. Besides, the compound was classed as inactive in assay [7].
Take `Nc1ccc(F)cc1`: the Potency entry in [1], in [2], in assay [3], in assay [4], in assay [5] and in [6] was “inactive” in each case. For the same compound, the Potency entry in assay [8], in assay [9] and in assay [10] was “inactive” in each case. In addition, the call in [7] was inactive.
For the compound `COc1ccc(C2C(=O)c3ccccc3C2=O)cc1`, the Potency entry in [1], in [2], in assay [3], in [4], in [5] and in assay [9] was “inactive” throughout.
Turning to `CC(C)(C)S`, the Potency entry in assay [1], in assay [2], in assay [3], in assay [4] and in assay [5] was “inactive” in each case.
Consider `COc1ccc(-c2cc(=S)ss2)cc1`, for which the Potency entry in [1] is “inactive”. Moreover, the Potency in assay [2] is 26.6 µM (active).
`CC(C)CC(O)CC(C)C`: the Potency entry in assay [1], in [2], in assay [3], in assay [4] and in assay [5] was “inactive” throughout.
As for `CN1C(CSCC(F)(F)F)Nc2cc(Cl)c(S(N)(=O)=O)cc2S1(=O)=O` (configuration not stated), the Potency result in assay [1], in assay [5], in [6], in assay [8], in assay [9] and in assay [10] was “inactive” in each case. Moreover, the Potency in assay [2] is 11.9 µM (active); in [3] it was 26.6 µM (active); in assay [4] it was 23.7 µM (active). In assay [7], the compound was classed as inactive.
Regarding `CCCCCCCC(=O)OCCCCCC`, the Potency entry in [1], in [2], in [3], in assay [4], in assay [5] and in assay [6] was “inactive” in each case. The Potency entry in [8], in [9] and in assay [10] was “inactive” in each case. In addition, in [7], the compound was classed as inactive.
For `O=C(O)/C=C/c1ccc(O)c(O)c1`, the Potency entry in [1], in assay [2], in assay [3], in [4], in [5] and in assay [9] was “inactive” in each case. Further, the Potency result in assay [10] is “inactive”. In assay [8], the Potency was 27.5 µM (active).
With `CCCCC[C@H](O)/C=C/[C@H]1[C@H](O)CC(=O)[C@@H]1C/C=C\CCCC(=O)O`, the Potency result in [1], in assay [2], in assay [3], in [4], in [5] and in [8] was “inactive” each time. In [9], the Potency entry was “inactive”.
Consider `CCC(C)(C)C(=O)O`, for which the Potency entry in [1], in assay [2], in [3], in assay [4], in assay [5] and in assay [6] was “inactive” throughout. Further, the Potency result in assay [9] and in [10] was “inactive” throughout. In addition, the compound was classed as inactive in [7].
Consider `C1=CCC2CC=CC2C1` (configuration not stated), for which the Potency entry in assay [1], in [2], in assay [3], in [4], in assay [5] and in [6] was “inactive” each time. For the same compound, the Potency result in assay [8], in [9] and in assay [10] was “inactive” throughout. For the same compound, the result in [7] was inactive.
Take `O=C(O)CNC(=O)c1ccccc1I`: the Potency entry in assay [1], in assay [2], in assay [3], in [4], in assay [5] and in assay [9] was “inactive” in each case.
On to `Cc1cccc2sc(N)nc12`, for which the Potency entry in [1], in assay [2], in assay [3], in [4], in [5] and in [9] was “inactive” in each case.
In the case of `C[C@@H]1[C@H](O)[C@@H](C)/C=C/C=C\C=C\C=C\C=C\C=C\C=C\[C@H](O[C@@H]2O[C@H](C)[C@@H](O)[C@H](N)[C@@H]2O)C[C@@H]2O[C@](O)(C[C@@H](O)C[C@@H](O)[C@H](O)CC[C@@H](O)C[C@@H](O)CC(=O)O[C@H]1C)C[C@H](O)[C@H]2C(=O)O` (stereo in doubt), the Potency entry in assay [1], in assay [2], in assay [3], in assay [5] and in assay [9] was “inactive” throughout. Further, the Potency result in [4] is “inactive and 61.1 µM (active)”.
`CC(C)N=C=NC(C)C`: the Potency entry in assay [1], in assay [2], in assay [3], in assay [4], in [5] and in assay [9] was “inactive” throughout.
As for `CSCC[C@H](NC(=O)[C@H](Cc1c[nH]c2ccccc12)NC(=O)CCNC(=O)OC(C)(C)C)C(=O)N[C@@H](CC(=O)O)C(=O)N[C@@H](Cc1ccccc1)C(N)=O`, the Potency result in assay [1], in assay [2], in assay [3], in assay [4], in [5] and in assay [9] was “inactive” each time.
With `C=CC(=O)NC(C)C`, the Potency entry in [1], in assay [2], in assay [3], in [4], in [5] and in assay [9] was “inactive” each time.
Take `CCCCC(CC)COS(=O)(=O)O` (configuration not stated): the Potency entry in assay [1], in assay [2], in assay [3], in assay [4], in assay [5] and in [9] was “inactive” in each case.
As for `CC(C)(O)CCc1ccccc1`, the Potency entry in assay [1], in assay [2], in assay [3], in assay [4], in [5] and in assay [9] was “inactive” throughout.
Take `CCOC(=O)c1c(N)sc2c1CCN(Cc1ccccc1)C2`: the Potency result in assay [1], in assay [5] and in [9] was “inactive” each time. The Potency in assay [2] was 29.8 µM (active); in assay [3], 29.8 µM (active); in assay [4] it was 26.6 µM (active).
Turning to `Nc1ccn([C@H]2CS[C@@H](CO)O2)c(=O)n1`, the Potency entry in assay [1], in assay [2], in assay [3], in assay [4], in assay [5] and in assay [9] was “inactive” each time.
`CCCCCC`: the Potency entry in assay [1], in assay [2], in [3], in assay [4], in assay [5] and in [9] was “inactive” each time.
With `CCCCCCCCCCCCCOC(=O)CCSCCC(=O)OCCCCCCCCCCCCC`, the Potency entry in [1], in assay [2], in [3], in [4], in assay [5] and in assay [9] was “inactive” throughout.
As for `COc1ccc2nc(S(=O)Cc3ncc(C)c(OC)c3C)[nH]c2c1` (configuration not stated), the Potency result in [1], in [5] and in assay [9] was “inactive” each time. For the same compound, the Potency was 21.1 µM (active) and inactive in assay [2]; 26.6 µM (active) and inactive in assay [3]; 26.6 µM (active) in [4].
Consider `O=C(O)c1ccc(O)cc1O`, for which the Potency result in assay [1], in [2], in [3], in assay [4], in [5] and in assay [9] was “inactive” in each case.
Consider `C/C(C=O)=C\c1ccccc1`, for which the Potency result in assay [1], in assay [2], in assay [3], in [4], in [5] and in assay [9] was “inactive” each time.

The values above are taken from PubChem BioAssay (Tox21).
